The text below walks through data of the supplement of paper PMC6555819.

This test deals with VDR:RXRa (NR concentration 270 nM, RXRa partner concentration 90 nM). Nature of the test: PBM binding z-score (relative to random genomic background probes); higher = stronger binding; sequences stand for … in GC…GCGATTGACAGCGTAGAATGAAGG
On the procedure:
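Protein-binding microarray (Agilent 4x180K custom design, double-stranded 60-nt probes: 5' GC cap, 34-nt variable region, 24-nt constant primer region; full probe sequence given). Purified or IVT nuclear receptor:RXRα heterodimers (3:1 NR:RXRα, mostly 270:90 nM) or homodimers were incubated for 1 h in PBS with 2% milk and no ligand, then detected with Alexa488 antibodies. Fluorescence from o1-orientation probes (~5 replicates averaged) was converted to z-scores against 500 random hg19 background probes. Variable regions are seed direct-repeat (DR0–DR5) sites, all their single-nucleotide variants and half-site ablations.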
The sequence CGAACTAGGTCATTGACAGGACAGTGACTAGTAA registered a PBM binding z-score of 2.42. The sequence TCTGCTAAGTCAACGATGGTCAGCTAATCTGCTA came in with a PBM binding z-score of -0.644. CCGAGTAGGTTAGGGGGCATTCAGGCAACGGTGA: the PBM binding z-score came to 2.93. To ATCTCTAGGTAAAGATAGCTCAGTGAATGCAAAT belongs -0.433; to TCTTGTAGATCAAAGGTTAAGAAAGCCGAAGCCT, 1.37. Turning to TAGCCTAGGTCAGATCGGGCTAGTATACGCTATA, the PBM binding z-score came to 0.302. For TCTAGTTGGTCACGGCGGTCACACACGACGGGTA, the PBM binding z-score stood at 1.82. TCAGACAGGTGAAGGTAACTCAGGTACGCAGTCG showed a PBM binding z-score of 0.943. GTACCAAGGTGAATAGGTCGTTGACGAGTAGGCG gave a PBM binding z-score of 0.987.

As to TCTTGTAGATCAAGCAGGTTAAGAATGCCTGAGT, the PBM binding z-score is 0.48. CCTTACGGGTCACTCCAGGTTATAGCTTCGGAGT: the PBM binding z-score is 3.95. Consider ATATGTAGGTTAGCTGGGGTCACTCAGACTAGGC, for which the PBM binding z-score was found to be 5.64.

Take GCTAGCAGGCCATTTGGGTCACTCCATGACGGGC: the PBM binding z-score came to 0.513. Regarding ACAGACAGGTGATGAAGGTACCTCAGGCTATCAT, the PBM binding z-score is -0.291. In turn, ATACCAAGGTGATCGTGAGGTAGTTGATACTAAC registered a PBM binding z-score of -0.169.

As for CTCGAAAGGTCGGTTGAGGTGAGTTTACGGATAA, the PBM binding z-score was found to be 3.29.

As for CCTACTGGGCCAATCAGAGGTCATTGATCATATG, the PBM binding z-score was 4.12. CAAACTAGGTCAAAGGTAAAAGTCGAGCCAACCA showed a PBM binding z-score of 2.98. TCTTGTAGATCAGCAGCTTAAGAAAGCTGGCCAA came in with a PBM binding z-score of -0.232. ACTGACGGGTCAACGAGGTTATAGCACGCGTATA returned a PBM binding z-score of 7.41.

The sequence TCTAGTTGGTCACGGAGGCCACACACGACGGGTA registered a PBM binding z-score of 2.19.

For the sequence ACTCGGAGGACAAAGGTCGGAGCTACGCCAGTGA, the PBM binding z-score was 0.947.

CTAGAAAGGTCGGTTGAGGTGAGTATACGGATAA gave a PBM binding z-score of 2.4.

For AATACAGGGTCAGTAGGCCAGAGTAGGTACGAAT, the PBM binding z-score stood at 2.65. Sequence ATCGAAAGTTCGACGAGGTGAGTATACACCGTTT displayed a PBM binding z-score of 2.81.

In the case of CCTACTGAGCCAAAGGTCATTGATTCCAATGCTC, the PBM binding z-score was 4.81.

ATCTCTAGCTAAAAGTTCAGTGAATCCCGAGGAT registered a PBM binding z-score of 0.955.

AGTCAAAGTTCACTAGGTAACTTAAGATTCAGCT displayed a PBM binding z-score of 3.88. To ATCTCTAGGTAAAGTTCAGTGGAAGATCGATAGA belongs 1.44; to TCATATAGGTAAAAAGTGAAAGTCGGTGTGGTAA, 0.783; to GCGACTGGGGCATCAGCAGGTAACCATAACTTAA, -0.245. The sequence CCTGACGGGTCACTGACAGGTTATAGCATTTGGA came in with a PBM binding z-score of 2.94. TCTCGGAGGACGCGAAAGGTCAGAGCTCGACATC displayed a PBM binding z-score of 2.8. In turn, CTTGAAAGGTCGGTTGAGGTGAGTATACGGATAA displayed a PBM binding z-score of 2.66. For the sequence GATACAGGGCCAGCTAGAGGCCAGAGTATGGAAA, the PBM binding z-score is -0.843. Sequence TCATATAGGTTAATGCTAGGTGAAAGTCCGATCT had a PBM binding z-score of 1.43.

In turn, TCATAGAGGTAAATGCTAGGTGAAAGTCCGATCT came in with a PBM binding z-score of 0.364. The sequence AGAACGAGGGCAATGATTTGATAGCACGGGTGGC yielded a PBM binding z-score of 0.334.

GCTATTAGTTGAAAGAGCAACCGAATGATTCTCG returned a PBM binding z-score of -0.419.

With ACTAGCAGGCCAAGTTTGTGTCACTCAAACAAAG, the PBM binding z-score was -0.313.
